Six1-Eya2 inh – blocks human Six1 binding to Eya2; Q15475+O00167; AlphaScreen GST-Six1/His-Eya2 binding, biochemical; active compounds read low; activity change, % (concentration not given with the values); actives 0.56% (n = 360,000); AID 651725
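Six1/Eya2 binding was read as AlphaScreen signal after compounds were pinned into GST-Six1 plus His-tagged Eya2 (5X stock 250/500 nM) in pH 8.0 Tris/NaCl/TCEP buffer, beads added, then incubated 1 h, 37 C, dark.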
JMJD2E inh – inhibitors of human JMJD2E histone demethylase | JMJD2E catalytic domain, FDH-coupled NADH fluorescence (FDH is formaldehyde dehydrogenase) | AID 2147 | B2RXH2 | Potency, µM (titrated, usually from 57.1 µM), without a hit: top-dose activity change, negative = inhibition, usual class: inhibitors | actives 1.6% (n = 230,000); active = well fitted inhibition curve with a large enough effect, not every such curve was filed as active; inconclusive = small, poorly fitted or top-dose-only effect, or another doubt; inactive = no such curve, though single readings can be large or run the other way;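 note: potency is the fitted concentration of half-maximal effect; 0% = wells with enzyme and -100% = buffer wells without enzyme; nearly all actives have a fitted effect of over 50% in size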
KCNH2 WT inh – blocks the wildtype human KCNH2 potassium channel. actives 0.37% (n = 340,000). activity change, % at 1.84 µM. Q12809. U2OS, BacMam KCNH2, thallium flux FluxOr; active compounds read low. AID 720551;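 active = maximum activity change below -70%; inconclusive = maximum activity change between -70% and -50%; inactive = maximum activity change above -50%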
Target sequence (Q12809 whole entry, looked up): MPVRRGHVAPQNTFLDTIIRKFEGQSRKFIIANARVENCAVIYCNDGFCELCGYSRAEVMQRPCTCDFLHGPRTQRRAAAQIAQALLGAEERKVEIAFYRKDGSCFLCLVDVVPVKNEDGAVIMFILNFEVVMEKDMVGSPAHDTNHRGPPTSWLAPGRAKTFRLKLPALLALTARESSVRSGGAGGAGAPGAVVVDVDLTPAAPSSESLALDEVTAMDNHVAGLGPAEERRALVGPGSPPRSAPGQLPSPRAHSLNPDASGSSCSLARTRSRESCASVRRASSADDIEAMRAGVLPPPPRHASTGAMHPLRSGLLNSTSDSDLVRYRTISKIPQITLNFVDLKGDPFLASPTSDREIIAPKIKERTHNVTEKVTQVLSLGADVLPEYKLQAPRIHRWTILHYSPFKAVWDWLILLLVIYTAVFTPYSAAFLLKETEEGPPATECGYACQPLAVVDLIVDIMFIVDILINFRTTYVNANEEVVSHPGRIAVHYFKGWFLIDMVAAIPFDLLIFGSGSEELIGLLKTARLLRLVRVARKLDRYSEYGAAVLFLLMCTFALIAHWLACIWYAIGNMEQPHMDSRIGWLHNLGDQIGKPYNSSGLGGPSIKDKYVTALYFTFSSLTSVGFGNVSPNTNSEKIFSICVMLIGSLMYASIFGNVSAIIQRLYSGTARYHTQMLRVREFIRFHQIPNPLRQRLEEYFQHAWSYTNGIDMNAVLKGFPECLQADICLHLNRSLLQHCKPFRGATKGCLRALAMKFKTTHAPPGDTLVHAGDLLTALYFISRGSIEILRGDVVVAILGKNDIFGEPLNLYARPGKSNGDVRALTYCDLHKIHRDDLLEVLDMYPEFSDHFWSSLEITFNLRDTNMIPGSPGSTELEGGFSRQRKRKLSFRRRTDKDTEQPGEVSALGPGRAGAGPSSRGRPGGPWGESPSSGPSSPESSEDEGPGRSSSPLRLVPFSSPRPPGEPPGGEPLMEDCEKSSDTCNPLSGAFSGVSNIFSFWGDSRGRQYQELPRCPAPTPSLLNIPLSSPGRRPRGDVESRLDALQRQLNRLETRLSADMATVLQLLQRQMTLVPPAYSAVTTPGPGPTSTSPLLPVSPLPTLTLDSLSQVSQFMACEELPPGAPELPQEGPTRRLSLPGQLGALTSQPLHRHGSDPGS
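U2OS cells were transduced with wild-type KCNH2 virus (2.03 x 10^8 / mL) for 4 h at room temperature, then cultured overnight at 37 C. Thallium flux was read with FluxOr dye. Rate constants were normalized to DMSO controls.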
KCNH2 3.1 block – inhibitors of human KCNH2 3.1 potassium channel isoform; U2OS KCNH2 3.1, thallium flux FluxOr; active compounds read low; activity change, % (tested at about 1.8 µM); actives 0.95% (n = 340,000); AID 720553;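 active = maximum activity change below -70%; inconclusive = maximum activity change from -70% to -50%; inactive = maximum activity change above -50%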;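 note: thallium influx rate constant from kinetic fluorescence after stimulation buffer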
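Thallium flux read-out: FluxOr dye with Red40 quencher in HBSS/HEPES, 45 min at RT. Rate constants from kinetic reads were normalized to positive and negative DMSO controls. Cells: U2OS virally expressing the 3.1 isoform.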
CtBP-E1A inh – blocks the CtBP interaction with E1A; AlphaScreen GST-E1A/His-CtBP binding, 1536-well; active compounds read low; activity change, % (concentration not given with the values); actives 0.49% (n = 340,000)
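GST-E1A and His-tagged CtBP (125 nM each as 5X stock) were preincubated with pin-transferred compound for 2 h at 37 °C in the dark, then glutathione donor and nickel acceptor beads were added for 1 h before AlphaScreen reading.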
Starred values were filed as active, the others as inactive; u = inconclusive; x = not tested or not shown; ! = a repeat was not active. An excerpt weighted towards active compounds, which were near 2% of everything screened. Cut-off read from the data, not from the text of the source, unless noted: active = activity change below about -65%; inconclusive = mostly about -30% to -63%; inactive = weaker than that. Unless noted, % is set by controls: 0 for no effect and ±100 for the full control effect.

SMILES | Six1-Eya2 inh | JMJD2E inh | KCNH2 WT inh | KCNH2 3.1 block | CtBP-E1A inh
COc1ccc(CNn2c(C)nc3ccccc3c2=O)cc1 | 0 | -8% | -9 | 12 | -13
CCOc1ccc(C(=O)N/N=C/c2cc([N+](=O)[O-])cs2)cc1 | -24 | 1% | 2 | 22 | -19
CCN1CCN(C(=O)c2cc(COc3ccc(F)cc3F)on2)[C@@H](C)C1=O | 0 | x | -3 | 2 | 6
COc1cc(CN2CCN(c3cccc(C)c3C)CC2)cc([N+](=O)[O-])c1O | -23 | u | -6 | -7 | 0
Cc1ccc(S(=O)(=O)N2CCOCC2)cc1C(=O)NCCCn1ccnc1 | 9 | 1% | -90* | -11 | -5
COc1cc(OC)c2c(-c3ccccc3)cc(=O)oc2c1C(CC(=O)N1CCOCC1)c1ccc(N(C)C)cc1 (stereo unspecified) | u | 0% | x | x | u
N#CC(C#N)c1ccnc2ccccc12 | -16 | x | -7 | -5 | -6
O=C1CC2(CCN(C(=O)COc3ccc(Cl)cc3)CC2)Oc2ccccc21 | -5 | x | -47 | -86* | -5
O=[N+]([O-])c1cc(C(F)(F)F)ccc1NC1CCN(Cc2ccccc2)CC1 | u | 8% | -42 | -86* | u
Nc1ccccc1-c1nnc(-c2ccccc2N)n1N | 1 | 10% | 3 | -114* | -5
Cc1cccnc1NCc1ccc(O)c2ncccc12 | -90* | 18µM* | 4 | 1 | -91*
CN(C)CC(O)c1ccc(C=Cc2ccc(Cl)cc2)cc1 (stereo unspecified) | -4 | x | 0 | -110* | -6
NC1=NC(c2cn(-c3ccccc3)nc2-c2cccs2)n2c(nc3ccccc32)N1 (stereo unspecified) | -1 | -14% | -22 | -9 | -2
Cc1ccc([N+](=O)[O-])c(OCCCN2CCC(Cc3ccccc3)CC2)c1 | -21 | x | -127* | -97* | x
N[C@H](C(=O)O)[C@H](O)C(=O)O | x | 13µM*! | x | x | x
Cn1c(N2CCCC2)nc2c1c(=O)n(Cc1ccc(F)cc1)c(=O)n2C | -14 | 1% | 15 | 35 | -15
O=C(Cc1ccccc1)Nc1nc(-c2ccc(F)c(F)c2)cs1 | -5 | x | -2 | 12 | -7
O=C(C1CCCN(S(=O)(=O)c2ccc(Br)cc2)C1)N1CCOCC1 (stereo unspecified) | 5 | x | 2 | x | -2
O=C(c1ccc(C(=O)N2CCOCC2)s1)N1CCOCC1 | 2 | 0% | 7 | -17 | 0
NC(COCc1ccccc1)c1csc(Nc2ncccn2)n1 (stereo unspecified) | -81* | x | x | x | -85*
O=C(CN1CCN(S(=O)(=O)N2CCCCCC2)CC1)Nc1ccc(F)cc1 | -13 | x | 10 | -14 | -1
Cc1ccc2cccc(S(=O)(=O)NC3CCS(=O)(=O)C3)c2n1 (stereo unspecified) | 3 | 6% | 2 | 1 | 1
CC(C)NC(=O)c1cc2c(-c3ccc(Cl)cc3)nn(C)c2s1 | -6 | 8.9µM* | -7 | 6 | 0
CCOC(=O)/C(C#N)=C1/C=CN(c2ccccc2)C=N1 | 0 | -2% | 14 | 4 | -1
O=C(CN1CC(c2ccccc2)CC1=O)N/N=C/c1cc(Br)ccc1O (stereo unspecified) | -84* | u | 29 | -3 | -90*
SMILES | Six1-Eya2 inh | JMJD2E inh | KCNH2 WT inh | KCNH2 3.1 block | CtBP-E1A inh
OCC1(CCOc2ccccc2)CCN(Cc2cccn2-c2ncccn2)CC1 | -2 | -5% | -16 | -93* | 7
CCc1ccccc1N(CC(=O)N1CCN(c2ccc(F)cc2)CC1)S(C)(=O)=O | -4 | -3% | 11 | 3 | 9
COc1cc(NC(=O)CN2C(=O)COc3ccc(S(=O)(=O)N4CCCC4)cc32)cc(OC)c1 | u | x | 11 | 10 | -77*
O=C(O)CCCC(=O)Nc1ccc(-n2ccc(C(F)(F)F)n2)cc1 | 7 | -4% | 2 | -2 | x
CN1C[C@@H]2C(c3ccc(C(F)(F)F)cc3)C3(c4cccnc4)CC2(C3)[C@H]1c1ccccc1 (stereo partly specified) | -26 | 13% | -8 | -85* | -17
O=C(NNC(=S)Nc1ccc(Cl)c(Cl)c1)c1ccccn1 | -90* | -3% | 2 | -9 | x
O=C(NNc1c(Cl)cc(Cl)cc1Cl)c1cccc([N+](=O)[O-])c1 | -5 | 3% | 2 | -3 | 1
Cc1cccc(/C=N/N(CCO)C2=NS(=O)(=O)c3ccccc32)c1 | u | -2% | 29 | -18 | -81*
Cc1cccc(C)c1NC(=O)CNC(=O)Cc1c[nH]c2ccccc12 | -2 | x | -106* | 5 | -1
O=C(/C=C/c1ccc(Cl)cc1)N(Cc1ccccc1)C1CCS(=O)(=O)C1 (stereo unspecified) | -2 | 0% | 0 | -75* | 0
Cc1coc2c(C)c3oc(=O)c(CC(=O)N[C@@H](CC(C)C)C(=O)O)c(C)c3cc12 | -3 | x | x | -1 | -4
CCOC(=O)c1c(C)[nH]c(C)c1S(=O)(=O)NC(C)Cc1ccco1 (stereo unspecified) | -3 | x | 5 | -80* | x
O=C(N/N=C/C(Br)=C/c1ccccc1)c1ccccc1[N+](=O)[O-] | -21 | x | 4 | 7 | -92*
O=C(CN1CCCC1)N/N=C/c1c(O)ccc2ccccc12 | -90* | x | 2 | -23 | -91*
O=C(CC(c1ccco1)S(=O)(=O)c1ccccc1)c1ccc(F)cc1 (stereo unspecified) | -2 | u | -4 | -18 | -4
O=C(CCn1nc(-c2ccc(Cl)cc2)c2ccccc2c1=O)NN1CCOCC1 | 0 | 3% | 14 | -2 | -2
O=C(CN(Cc1ccccc1)C(=O)c1cccc([N+](=O)[O-])c1)Nc1c(Cl)cc(Cl)cc1Cl | 0 | 5% | 7 | -87* | 6
N=c1sccn1CC(=O)Nc1cccc(S(=O)(=O)N2CCCCCC2)c1 | 1 | -4% | x | -71* | x
O=C(CN1C(=O)c2cccc3cccc1c23)Nc1ccc(S(=O)(=O)Nc2nccs2)cc1 | -26 | u | 1 | 0 | -26
COc1ccccc1CNC(=O)c1ccc2c(=O)n(CCCN3CCCC3=O)c(=S)[nH]c2c1 | u | 4% | -3 | 3 | -17
O=C(Nc1ccc(Br)cc1)c1ccc(Br)c(S(=O)(=O)Nc2cccnc2)c1 | u | -4% | 3 | -3 | -66*
CC1CCCCN1S(=O)(=O)c1ccc(C(=O)Nc2sccc2C(N)=O)cc1 (stereo unspecified) | -15 | u | -22 | -96* | -16
O=C(Nc1cccc(-c2csc(Nc3ccccc3)n2)c1)c1ccccc1 | 0 | -1% | 19 | -79* | -5
